Screening data: PubChem BioAssay, National Center for Advancing Translational Sciences (NCATS)
A selection: hits, their analogues and other compounds. The true share with any hit is near 8%.
KB-3-1 cytotox = kills parental KB-3-1 adenocarcinoma cells; KB-3-1 viability, CellTiter-Glo ATP luminescence, 72 h; Potency, µM (titrated, usually from 46.1 µM), hits mostly cytotoxic; hit rate 1.4% among 400,000; note: % is set by controls: 0 for no effect and ±100 for the full control effect; nearly all actives have a fitted effect of over 60% in size
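72 h, 37 °C compound treatment of KB-3-1 parental cells; CellTiter-Glo added, 10 min, luminescence read. Data corrected against DMSO-only plates and normalized before curve fitting.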
HT1080NT lethal = kills 2HG-producing HT-1080-NT fibrosarcoma cells; HT-1080-NT fibrosarcoma viability, CellTiter-Glo ATP luminescence, 48 h; Potency, µM (doses to about 46.1 µM), inactives show at the highest dose activity, negative = less viability, hits mostly cytotoxic; hit rate 1.6% among 360,000;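 note: NT is the 2HG producing partner of a matched IDH1 knockdown line; 0% = DMSO-treated cells and -100% = media-only wells without cells; nearly all actives have a fitted effect of over 55% in size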
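Fibrosarcoma NT cells, 750 per well in 5% FBS RPMI, were exposed to compound for 48 hours. Viability: CellTiter-Glo luminescence.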
SW480 rerep = inducers of DNA re-replication in SW480 colon cancer cells | SW480 DNA re-replication, Hoechst DNA content imaging, 48 h | AID 624297 | Potency, µM (titrated, usually from 46.1 µM), for the others: at the top dose re-replication activation, most hits filed as activators | hit rate 1.8% among 340,000; note: % of control where 0% means no effect; nearly all actives have a fitted effect of over 55% in size
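Cells (250 per well) received 23 nL compound or DMSO by pin tool and were kept 48 hr at 37 C, 5% CO2. Nuclei were then stained with Hoechst for 40 min and scanned for DNA content.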
MCF10A rereplic = inducers of DNA re-replication in MCF 10A breast cells; MCF 10A DNA re-replication, Hoechst nuclear intensity, 48 h; Potency, µM (titrated, usually from 46.1 µM), inactives show at the highest dose activity, positive = re-replication, most hits filed as activators; hit rate 2.9% among 350,000; note: % of control where 0% means no effect; nearly all actives have a fitted effect of over 50% in size
KB-V1 MDR tox = KB-V1 MDR subline cytotoxicity; hit rate 3.4% among 400,000; AID 1347076; KB-V1 MDR cells viability, CellTiter-Glo, 72 h; Potency, µM (titrated, usually from 46.1 µM), usual class: cytotoxic; note: % is set by controls: 0 for no effect and ±100 for the full control effect; nearly all actives have a fitted effect of over 60% in size
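Luminescent ATP read-out (CellTiter-Glo, 10 min) measures survival of drug-selected KB-V1 MDR cells after 72 h, 37 degrees C compound exposure. Medium: phenol-red-free DMEM, 10% FBS. Values from fitted concentration-response curves.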
HT1080 IDH1KD tx = kills HT-1080 cells with IDH1 knockdown | HT-1080 IDH1 knockdown viability, ATP luminescence, 48 h | Potency, µM (titrated, usually from 46.1 µM), without a hit: top-dose activity, negative = toxicity, hits mostly cytotoxic | hit rate 2% among 360,000;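 note: 0% = DMSO wells and -100% = cell-free medium wells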
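HT-1080-IDH1KD cells (IDH1 knocked down), 750/well in RPMI with 5% FBS, treated with compound 48 h at 37 degrees C. Viability by CellTiter-Glo luminescence, normalised to DMSO and no-cell wells; concentration-response curves classed.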
An asterisk follows results filed as active; i = inactive; u = inconclusive; x = not tested or not shown; [ ] = dose if it differs, or a comment. Calls come from the whole dose curve; as a rule, active = well fitted curve in the direction sought with a large enough effect; inconclusive = small, poorly fitted or top-dose-only effect, or another doubt; inactive = no such curve, though single readings can be large; an effect the other way counts as inactive or inconclusive. Potency is the fitted concentration of half-maximal effect.

SMILES	KB-3-1 cytotox	HT1080NT lethal	SW480 rerep	MCF10A rereplic	KB-V1 MDR tox	HT1080 IDH1KD tx
O=C(N[C@@H](Cc1ccccc1)C(=O)CCl)OCc1ccccc1	u	6.5µM*	u	u	23µM*	21µM*
Fc1ccc(/C=N/NC2=Nc3cccc4cccc2c34)cc1	i	-2%	3%	16µM*	u	0%
c1ccc(CSc2nnc(-c3ccco3)n2Cc2ccco2)cc1	u	1%	-1%	-1%	21µM*	-2%
COc1ccc(CNC(=O)C(=O)NCC(c2cccs2)S(=O)(=O)c2cccs2)cc1 (stereo not given)	i	x	x	x	i	x
CCc1ccc(CNC(=O)c2ccc3c(c2)c(C)c(C)n3Cc2ccccc2)cc1	i	x	x	x	i	x
CCN(CC)C(=O)OCCc1cc2ccccc2c(=O)o1	i	3%	-74%[9.22 µM]	u	u	20%
CC(C)COc1ccc(C(=O)N(Cc2cccc(F)c2)C2CCS(=O)(=O)C2)cc1 (stereo not given)	i	x	x	x	i	x
Cc1ccc(Cl)c(OCC(=O)Nc2ccccc2N2CCCCC2)c1	i	1%	3.7µM*	u	i	-2%
C[C@@H]1CCCCO[C@@H](CN(C)C(=O)Cc2ccccc2)[C@@H](C)CN([C@H](C)CO)C(=O)c2cc(NC(=O)C3CCCCC3)ccc2O1	i	3%	x	x	i	-2%
O=C(N/N=C\c1ccc(-c2ccccc2[N+](=O)[O-])o1)C1COc2ccccc2O1 (stereo not given)	i	9%	u	2%	i	8%
CCN(CC)C(=O)c1ccc2c(c1)N(Cc1c(F)cccc1Cl)C(=O)c1ccccc1S2	i	x	x	x	i	x
COc1ccc(NC(=O)C2CCN(c3cc(-c4ccccc4)nc4ncnn34)CC2)cc1OC	u	u	19%	28%	u	u
CCC(C)[C@H](NC(=O)NCc1ccc(Cl)cc1)C(=O)OC (stereo not given in full)	i	-5%	-4%	-1%	21µM*	0%
COc1ccc([N+](=O)[O-])cc1NCC(=O)Nc1cc(S(=O)(=O)N2CCCCC2)ccc1C	i	-10%	-6%	-5%	u	5%
Cc1nc(NC(=O)COC(=O)c2ccc(CO)cc2)c(Cl)cc1Cl	i	9%	-4%	-1%	i	23%
CCc1c(C)nc2ncnn2c1N1CCC(C(=O)NCc2cccc(OC)c2)CC1	u	5%	-8%	0%	23µM*	u
Nc1ccc(/C=C/c2ccnc3ccccc23)c(N)c1	i	x	x	x	i	x
COc1ccc(NC(=O)c2ccc([N+](=O)[O-])o2)cc1	8.2µM*	-4%	2.6µM*	16µM*	u	u
O=C(COC(=O)CNC(=O)c1ccc([N+](=O)[O-])o1)Nc1ncc(Cl)cc1Cl	i	-1%	-3%	u	i	-2%
Cc1ccc(OCC(=O)OCc2cc(=O)n3nc(C4CCCCC4)sc3n2)cc1C	i	x	x	x	i	x
O=C(Nc1ncc(Cc2ccc(SC(F)F)cc2)s1)c1ccc(OC(F)F)cc1	0.21µM*	0.073µM*	u	u	0.33µM*	0.046µM*
Clc1cccc[n+]1CCCCCC[n+]1ccccc1Cl	i	x	x	x	i	x
Cc1cc(C)cc(C(=O)NC(=S)Nc2ccc3c(c2)OCCO3)c1	i	-3%	-5%	5%	4.6µM*	10%
N#C/C(C(N)=O)=c1/ccc2c(c1)N1C3=C(CCCC3)CC3CCCCC31N=2 (stereo not given)	u	-3%	2%	-4%	23µM*	-3%
CCOc1ccccc1N1CCN(C(=O)C2c3ccccc3Oc3ccccc32)CC1	13µM*	u	16µM*	6.5µM*	15µM*	18µM*
SMILES	KB-3-1 cytotox	HT1080NT lethal	SW480 rerep	MCF10A rereplic	KB-V1 MDR tox	HT1080 IDH1KD tx
O=C(CCc1nc(-c2cccs2)no1)Nc1ccccc1[N+](=O)[O-]	i	x	x	x	i	x
Cc1cc(C)c2nc(C(F)(F)F)nc(NCCCN3CCOCC3)c2c1	u	18µM*	u	u	3.7µM*	16µM*
CC(C)(C)NC(=O)c1ccc2nc(CCc3ccccc3)oc2c1	i	x	x	x	i	x
CC1(Br)C(Sc2ccccc2[N+](=O)[O-])=Nc2ccccc21 (stereo not given)	u	6.5µM*	x	x	u	u
COc1cccc(CNCc2ccc(OC)c3ccccc23)c1OC	i	u	13%	1%	i	u
CCc1ccc2c(c1)/C(=C/C(=O)c1cccs1)C(=O)N2	u	u	9.2µM*	u	u	u
O=S(=O)(Nc1cccc(-n2cnnn2)c1)c1cc(Br)ccc1Br	i	-20%	-15%	9%	5.8µM*	-25%
CCOC(=O)c1sc(NC(=O)c2ccc(OC(C)=O)cc2)nc1C	u	-26%	15%	0%	10µM*	29µM*
COc1cccc(N2CCN(C(=O)CCS(=O)(=O)c3ccc4c(c3)CC(=O)N4C)CC2)c1	i	x	x	x	i	x
O=C(N/C(=C/c1ccco1)C(=O)N1CCCCCC1)c1ccccc1	i	1%	-9%	-32%	i	12%
CCOC(=O)c1ccc(CSC(=N)N)o1	u	u	21µM*	u	i	u
C[C@H](O)[C@@H]1CN2CCc3c([nH]c4ccccc34)[C@@H]2C[C@@H]1N(C)C(=O)c1ccco1	u	26µM*	x	x	u	u
COCCCNCCCOc1ccc(Cl)cc1C(C)(C)C	u	u	u	u	26µM*	21µM*
[O]=[Bi][O]C(=O)[O][Bi]=[O]	x	x	-3%	0%	x	x
O=c1[nH]ncc(N/N=C\c2cccs2)c1Cl	u	-4%	-9%	9%	3.3µM*	-11%
CC(=O)c1cc(NC(=O)c2ccccc2)c(=O)oc1C	i	6%	0%	u	i	u
Cc1ccc(C(=O)/C=C/c2cn(CN3CCN(C)CC3)c3ccccc23)cc1	i	u	18µM*	18µM*	i	u
Cc1ccc(S(=O)(=O)CCC(=O)N2CCc3ccccc32)cc1	i	1%	-20%	-15%	21µM*	0%
COc1ccc(NS(=O)(=O)c2cc(OC)ccc2OC)cc1	i	7%	-6%	1%	i	-3%
CCN1CCN(C(=O)c2ccc3c(c2)N(Cc2ccccc2F)C(=O)c2ccccc2S3=O)CC1 (stereo not given)	i	x	x	x	i	x
CCOc1ccccc1NC(=O)c1cccc2ccccc12	u	-13%	u	u	i	-5%
CN(Cc1ccccc1)c1nc(N)nc(Cl)c1C=O	i	u	4.6µM*	28%	i	18µM*
Cn1c(Cc2ccc3c(c2)OCO3)nnc1SCC(=O)N1CCc2ccccc2C1	i	0%	-2%	-7%	16µM*	-14%
